Screening data as filed in PubChem.
A selection: hits, their analogues and other compounds. The true share with any hit is near 0.67%.
RN4220 kill – kills Staphylococcus aureus RN4220 | S. aureus RN4220 growth, OD600, 16 h | inhibition, % (test concentration not listed) | hit rate 0.33% among 330,000; in the data active = inhibition above about 85%;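 also: plate controls were untreated cells for no effect and reference antibiotic for full effect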
TcdB inh – TcdB glycohydrolase inhibition; TcdB glycohydrolase enzymatic assay, plate reader; inhibition, % at 9.99 µM; P18177; hit rate 0.24% among 350,000; AID 652162; in the data active = inhibition above about 10%
Sa ugtP lethal – growth inhibition of S. aureus ugtP deletion strain; hit rate 0.54% among 330,000; growth inhibition, % (test concentration not listed); AID 1259309; S. aureus RN4220 ugtP deletion, OD600 growth, 16 h; in the data active = growth inhibition above about 68%;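 also: plate controls were untreated wells for no effect and antibiotic for full effect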
BH1578 lux ind – induces V. cholerae light production without autoinducers | V. cholerae BH1578 lux reporter, luminescence, 6 h | activation, % at 18.7 µM | hit rate 0.16% among 350,000; in the data active = activation mostly above about 9.7%, no sharp cut-off
An asterisk follows results filed as active; i = inactive; · = no result given.

SMILES | RN4220 kill | TcdB inh | Sa ugtP lethal | BH1578 lux ind
O=C(NCc1nc(-c2ccc(C(F)(F)F)cc2)no1)Nc1cc(Cl)cc(Cl)c1 | 100* | 1 | 100* | -1
S=c1nc(-c2cc(Cl)cc(Cl)c2)[nH][nH]1 | 3 | 5 | -3 | 0
COc1ccccc1N(CCC#N)C(=O)CSc1nc(-c2ccccc2)cn1N | -5 | · | -6 | 29*
Cc1ccc(-c2cc(-c3nnc(SCC(=O)NCC(C)C)n3N)c3ccccc3n2)cc1 | -2 | · | 6 | i
CCCCc1ccc(-c2ccc(Br)cc2)nc1 | 18 | 1 | 88* | i
CCC1Sc2ccc(S(=O)(=O)Nc3ccc(OC)cc3)cc2NC1=O (stereo not given) | 96* | 1 | 93* | i
N=c1c2c(n(Cc3ccc(Br)cc3)c3c1CCC3)CCCC2 | 41 | 1 | 99* | 2
C[N+]1(CCCCSc2ccc(O)cc2)CCCCC1 | 3 | 22* | 6 | -2
CC(OC(=O)C1=COCCO1)C(=O)NC1CCCCC1 (stereo not given) | · | 0 | · | 0
O=S(=O)(NC1CCCCCCC1)c1ccc(F)cc1 | 6 | 12* | -3 | i
Cc1cc(C(=O)NNC(=O)c2ccc(Cl)cc2)c2ccccc2n1 | 7 | 0 | 4 | 25*
O=C(O)c1ccc(-[n+]2c(-c3ccccc3)cc(-c3ccccc3)cc2-c2ccccc2)cc1 | -1 | 0 | -3 | i
Oc1c(I)cc(I)c2cccnc12 | 95* | 1 | 96* | i
CNCC(CC1CCCCC1)NCC(CO)NCC1(c2ccccc2)CC1 (stereo not given) | 2 | · | -3 | ·
Cc1ccc(S(=O)(=O)N(C)N=O)cc1 | 99* | 0 | 99* | 0
Cc1ccc(C(C)C)c(OCC(=O)c2c(O)c3ccccc3oc2=O)c1 | 86* | · | 86* | i
NC1=NCC(CC2CCCCC2)N1CCc1cc(C(F)(F)F)cc(C(F)(F)F)c1 (stereo not given) | 101* | · | 101* | ·
CC(=O)c1sc2nc(-c3cccs3)ccc2c1N | -1 | · | -16 | 0
COC(CNC(=O)C(CSCc1ccccc1)N1Cc2ccccc2C1=O)OC (stereo not given) | 5 | · | -6 | ·
COC(=O)Cn1c(=NC(=O)c2ccc(Cl)s2)sc2cc(C)ccc21 | 1 | · | 3 | 0
Cc1cc(C)c(NS(=O)(=O)c2cccc3cccnc23)c(C)c1 | 3 | 14* | -5 | 0
COc1cc(/C=N/NC(=O)c2cc(-c3cccn3C)n[nH]2)cc(OC)c1OC | · | · | · | i
CC(Cn1nnc2ccccc21)=NOC(=O)c1ccccc1C | 4 | · | 5 | ·
COC1C(OC(N)=O)C(O)C(Oc2ccc3c(O)c(NC(=O)c4ccc(O)c(CC=C(C)C)c4)c(=O)oc3c2C)OC1(C)C (stereo not given) | 100* | · | 99* | ·
CCCCCCC(=O)N1CCN(c2cc3c(cc2F)c(=O)c(C(=O)O)cn3CC)CC1 | · | · | · | -1
SMILES | RN4220 kill | TcdB inh | Sa ugtP lethal | BH1578 lux ind
CCOC(=O)c1c2c(n(C)c1C)C(=O)C(=O)c1ccc(Br)cc1-2 | 95* | · | 95* | i
CCCN1C(=O)/C(=C\C=C2/Sc3ccccc3N2CCO)SC1=S | -1 | 2 | -2 | -1
O=C(O)CCCN1C(=O)/C(=C/c2cn(-c3ccccc3)nc2-c2cccs2)SC1=S | 50 | · | 83* | -4
COc1ccc(-c2ccc(/C=C3/C(=N)N4C(C)=CSC4=NC3=O)o2)c([N+](=O)[O-])c1 | 6 | · | 98* | 0
Clc1ccc(C(c2ccc(Cl)cc2)n2cc[n+](CC(OCc3ccc(Cl)cc3Cl)c3ccc(Cl)cc3Cl)c2)cc1 (stereo not given) | 100* | 3 | 100* | 4
c1ccc(Oc2nc3ccccc3n3cccc23)cc1 | -3 | · | 68 | -1
C[n+]1c2n(c3ccccc31)N=C(c1ccc(-c3ccccc3)cc1)CS2 | 100* | 1 | 101* | 0
CC(=C(CCO)SSCC1CCCO1)N(C=O)Cc1cnc(C)nc1N (stereo not given) | 10 | · | -1 | ·
O=[N+]([O-])c1cccc(CN2CCN(c3cccc4[nH]ccc34)CC2)c1 | -2 | 5 | 9 | 1
O=C(N/N=C/c1ccc(-c2cccc(C(F)(F)F)c2)o1)c1ccccc1Br | · | · | · | i
O=C(Nc1cccc(Cl)c1)c1cc(N=Nc2ccc([N+](=O)[O-])cc2Cl)ccc1O | 94* | 2 | 100* | -1
COc1ccc(C(O)=Cc2nc3ccccc3n(-c3ccccc3)c2=O)cc1 | 6 | · | 6 | ·
O=C(Nc1nnc(C(F)(F)F)s1)c1ccc(Br)s1 | 84 | 17* | 81* | 0
Cc1cc(Cl)ccc1OCC(=O)NNC(=O)C1CSC2(C)CCC(=O)N12 (stereo not given) | 5 | -2 | 7 | i
O=C1C(Br)=Cc2cccc3cccc1c23 | 83 | 3 | 92* | i
O=C1C=C(NCc2ccccc2)c2ccccc2C1=O | 92* | -6 | 92* | i
Cc1ccccc1NC(=O)NC1CCS(=O)(=O)C1 (stereo not given) | 3 | 1 | -2 | i
COc1ccc2c(c1)C1C(CO2)C(c2ccccc2)[C@]2(C)C(=O)Nc3ccccc3C(=O)N12 (stereo not given in full) | -5 | · | -12 | ·
CNC(=O)C[C@@H]1CC[C@@H]2[C@@H](COc3ccc(NC(=O)c4cccc(OC)c4)cc3C(=O)N2C)O1 | · | -6 | · | ·
Cc1cc(NN=Cc2ccc(O)c(C)c2O)nc(-c2ccccc2O)n1 | 99* | · | 98* | ·
Oc1ccc(Nc2nc(Cl)nc(NCc3ccco3)n2)cc1 | 6 | 13* | 0 | i
O=C(C1=CC(C2CCCCC2)CC(OCCCCO)O1)N1CCOCC1 (stereo not given) | 8 | · | 6 | ·
CNC(=O)c1c(NC(=O)C2=COCCO2)sc2c1CCN(C(=O)OC)C2 | 94* | 1 | 97* | i
Cc1cccc(C=NNC(=O)c2ccccc2OCc2cccc(Br)c2)n1 | -1 | · | 6 | ·
Cc1nn(-c2ccccc2)c(C)c1NC(=O)COC(=O)CCc1ccccc1 | 6 | 0 | 14 | i
SMILES | RN4220 kill | TcdB inh | Sa ugtP lethal | BH1578 lux ind
COc1ccc(C=NN(C(C)=O)c2nc(-c3ccc(C)cc3)cs2)cc1 | 4 | · | 1 | ·
COc1ccc(C(CNC(=O)c2oc3ccc(OC)cc3c2C)N2CCCC2)cc1 (stereo not given) | -3 | 12* | -7 | i
Cc1ccc(S(=O)(=O)NN=Cc2ccc3nccnc3c2)cc1 | 8 | · | -1 | ·
CCn1cc(C(=O)O)c(=O)c2cc(F)c(N3CCN(C(=S)NC(=O)c4c(OC)cccc4OC)CC3)cc21 | 98* | -1 | 100* | 0
CON/C=C(\C=Nc1ccc(F)cc1)c1ncc(C(F)(F)F)cc1Cl | -3 | · | 92* | -1
CCOC(=O)CC1c2cc(C(F)(F)F)ccc2S(=O)(=O)N1Cc1ccccc1 (stereo not given) | 11 | · | 6 | ·
Cc1nn(C)c(C(=O)Sc2cccc(Cl)c2)c1[N+](=O)[O-] | 27 | 4 | 93* | i
CCC(Oc1ccccc1)C(=O)NC1C(=O)N2C1SC(C)(C)C2C(=O)O (stereo not given) | · | 0 | · | i
C=C1CCN(Cc2ccccc2)S(=O)(=O)c2ccccc21 | 5 | 11* | 0 | i
